Inconclusive results are not listed. A call without a number means that no potency is given here. Activity calls are given as the source filed them. The call rests on the fitted dose curve.
Experiment: cAMP Responsive Elements (CRE) small molecule agonists, cell-based qHTS assay (AID 1963590)
Conditions: CRE-bla HEK293T, beta-lactamase FRET ratio, 3 h; series mostly up to 92.4 µM
Text: U.S. Tox21 Program National Center for Advancing Translational Sciences [NCATS] Division of Preclinical Innovation [DPI] U.S. Environmental Protection Agency [EPA] National Institutes of Environmental Health Sciences [NIEHS] National Toxicology Program [NTP] U.S. Food and Drug Administration [FDA] Tox21 Assay Overview: CREB (cyclic-AMP Responsive Element Binding Protein) is a cellular transcription factor. It binds to certain DNA sequences called cAMP Responsive Elements (CRE) and regulates the transcription of the genes. […] This cell line can be used to find agonists/antagonists of the cyclic AMP signaling pathway. The activation of the report gene under culture conditions can be detected by fluorescence intensity. This cell line has been used to screen the Tox21 10K compound library to identify agonists that induce oxidative stress.
Tox21 Assay Protocol Summary: CRE-bla Hek 293T cells were suspended in assay medium (DMEM containing 10% dialyzed FBS, 0.1 mM NEAA, 1 mM sodium pyruvate and 25 mM HEPES) and dispensed at 2,000 cells/5 uL /well into 1536-well black wall/clear bottom plates using a Multidrop Combi (ThermoFisher Scientific, Waltham, MA) dispenser. After the assay plates were incubated at 37 C/5% CO2 for 18 hrs, 23 nL of compounds dissolved in DMSO, positive controls or DMSO only was transferred to the assay plate by a pintool workstation (Kalypsys, San Diego, CA). After the plates were incubated at 37 C/5% CO2 for 3 hrs, 1 uL of LiveBLAzer B/G FRET substrate (Invitrogen, Carlsbad, CA) was added to each well using Bioraptr Flying Reagent Dispenser (FRD, Aurora Discovery, San Diego, CA). The plates were incubated at room temperature for 2 h.

Row | SMILES | Potency | activation
1 | O=C(CS)Nc1ccccc1 | inactive | –
2 | C=C(C)C(=O)OCCOCC | inactive | –
3 | O=C(NCCCN1CCOCC1)c1ccc(Cl)cc1 | inactive | –
4 | CCCCCCCCCCCCCCN(C)C | – | -0.847% [at 19 µM] (inactive)
5 | CCc1cccc(CC)c1N(COC)C(=O)CS(=O)(=O)O | inactive | –
6 | COc1ccc([C@@H]2Sc3ccccc3N(CCN(C)C)C(=O)[C@@H]2OC(C)=O)cc1 | inactive | –
7 | CN(C)Cc1ccccc1 | inactive | –
8 | NC1CCN(c2cccc(Cl)n2)CC1 | inactive | –
9 | O=c1c2ccccc2nnn1CCl | inactive | –
10 | C(=C/c1ccccc1)/c1ccccc1 | inactive | –
11 | C1CCN2C[C@@H]3C[C@@H](CN4CCCC[C@@H]34)[C@H]2C1 | inactive | –
12 | CC[N+](CC)(CC)CCOc1cccc(OCC[N+](CC)(CC)CC)c1OCC[N+](CC)(CC)CC | inactive | –
13 | C=CC1CO1 (stereo not given) | inactive | –
14 | OC[C@@H](O)[C@@H](O)CO | inactive | –
15 | CCC1(CO)COCOC1 | inactive | –
16 | CCCC(C)C=O (stereo not given) | inactive | –
17 | CC(=O)N(CC(=O)N(C)C)c1ccccc1 | inactive | –
18 | C=COCC1CCC(CO)CC1 (stereo not given) | inactive | –
19 | O=C1c2ccccc2C(=O)C1c1ccc2ccccc2n1 | inactive | –
20 | CCCCCCCCCC#N | inactive | –

Row | SMILES | Potency | activation
21 | CC(=O)Nc1ccc(N)cc1 | inactive | –
22 | O=C(O)c1c(O)c(-c2ccccc2)nc2ccccc12 | inactive | –
23 | COC(=O)NN | inactive | –
24 | Cc1cc2c(cc1S(N)(=O)=O)S(=O)(=O)CCC2 | inactive | –
25 | CC(C)OC(=O)c1ccccc1 | inactive | –
26 | Cc1cc(OI)c(C(C)C)cc1-c1cc(C(C)C)c(OI)cc1C | inactive | –
27 | C/C=C(\C)C(=O)OCCC(C)CCC=C(C)C (stereo not given) | inactive | –
28 | CCN1CCN(c2cc(-c3ccc(F)cc3)c3c(n2)CCCCCC3)CC1 | – | 0.689% [at 19 µM] (inactive)
29 | CCCCCCCCCCCC(=O)Cl | inactive | –
30 | CCCCCCCCCCCCSC | inactive | –
31 | COc1ccc2c(c1OC)C(=O)O[C@@H]2[C@H]1c2c(cc3c(c2OC)OCO3)CCN1C | inactive | –
32 | C[C@@H]1C[C@H]2[C@@H]3CCC4=CC(=O)C=C[C@]4(C)[C@@]3(F)[C@@H](O)C[C@]2(C)[C@H]1C(=O)CO | inactive | –
33 | CC(C)(C)C1CCC(=O)CC1 | inactive | –
34 | OCCCc1cccnc1 | inactive | –
35 | CCCCCCCCC1CO1 (stereo not given) | inactive | –
36 | OCCN(CCO)c1cccc(Cl)c1 | inactive | –
37 | N#Cc1ccc(CC(=O)c2cccc(C(F)(F)F)c2)cc1 | inactive | –
38 | N[C@@H](COP(=O)(O)O)C(=O)O | – | -0.511% [at 19 µM] (inactive)
39 | CCOC(=O)CC(C)O (stereo not given) | inactive | –
40 | CCc1cccc(C)c1 | inactive | –
